Assay results: the supplement of paper PMC11732987, “Enantioselective OTUD7B fragment discovery through chemoproteomics screening and high-throughput optimisation” (Communications Chemistry, 2025)

What was measured:
Assay in all cases: log2 ratio of Biotin-Ahx-Ub-VS probe labelling (fragment/DMSO); higher = less target engagement (more negative = stronger competition), active = hit call of the paper (q ≤ 0.05, log2 ratio ≤ -1)
Details in all cases: compound concentration: 200 uM; treatment time: 3 h
[1] = biological target: T1, USP19 (UniProt O94966)
T1 sequence (whole entry): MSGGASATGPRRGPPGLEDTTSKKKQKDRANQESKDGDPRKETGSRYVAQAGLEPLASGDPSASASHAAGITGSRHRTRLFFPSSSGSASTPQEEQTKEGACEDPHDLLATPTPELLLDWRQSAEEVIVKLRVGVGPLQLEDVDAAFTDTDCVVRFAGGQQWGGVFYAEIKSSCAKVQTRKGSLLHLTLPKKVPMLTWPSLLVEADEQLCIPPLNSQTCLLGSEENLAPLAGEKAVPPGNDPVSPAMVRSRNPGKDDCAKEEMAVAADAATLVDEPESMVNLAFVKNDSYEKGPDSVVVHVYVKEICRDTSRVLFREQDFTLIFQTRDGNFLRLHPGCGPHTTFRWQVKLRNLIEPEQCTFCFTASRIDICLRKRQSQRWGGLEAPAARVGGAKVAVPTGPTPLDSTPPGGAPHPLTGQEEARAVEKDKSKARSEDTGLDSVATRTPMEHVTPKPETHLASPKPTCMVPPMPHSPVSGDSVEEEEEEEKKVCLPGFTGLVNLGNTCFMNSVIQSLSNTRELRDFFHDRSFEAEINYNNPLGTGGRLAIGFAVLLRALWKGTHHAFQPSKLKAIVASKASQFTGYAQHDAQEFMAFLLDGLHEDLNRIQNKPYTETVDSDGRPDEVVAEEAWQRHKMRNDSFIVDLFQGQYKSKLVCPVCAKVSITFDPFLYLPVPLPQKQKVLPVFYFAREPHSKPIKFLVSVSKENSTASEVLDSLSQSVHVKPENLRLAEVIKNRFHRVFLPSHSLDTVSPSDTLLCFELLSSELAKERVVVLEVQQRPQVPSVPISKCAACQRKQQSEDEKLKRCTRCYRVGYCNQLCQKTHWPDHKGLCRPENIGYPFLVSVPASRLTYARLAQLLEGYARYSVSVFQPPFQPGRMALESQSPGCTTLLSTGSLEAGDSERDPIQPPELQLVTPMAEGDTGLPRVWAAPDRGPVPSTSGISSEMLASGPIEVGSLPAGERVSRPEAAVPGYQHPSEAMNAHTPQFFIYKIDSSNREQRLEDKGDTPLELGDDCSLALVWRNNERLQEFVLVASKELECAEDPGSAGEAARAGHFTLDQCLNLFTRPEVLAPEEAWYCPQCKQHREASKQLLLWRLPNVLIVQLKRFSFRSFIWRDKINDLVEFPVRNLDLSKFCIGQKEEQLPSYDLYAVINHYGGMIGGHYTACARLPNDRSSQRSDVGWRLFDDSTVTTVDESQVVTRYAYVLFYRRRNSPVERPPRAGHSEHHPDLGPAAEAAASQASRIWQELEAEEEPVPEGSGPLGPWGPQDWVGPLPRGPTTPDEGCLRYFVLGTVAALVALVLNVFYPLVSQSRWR
Summary of the method: (§1)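 Fragment (200 µM) or vehicle was incubated for 3 h with triplicate HEK293T lysate samples of 495 µg, which were then treated with Biotin-Ahx-Ub-VS at 0.5 µM final for 1 h. Labelled DUBs were enriched on NeutrAvidin, digested with LysC and trypsin, and analysed by diaPASEF LC-MS/MS. Values are average log2 fragment/vehicle ratios from an unpaired t-test on global-median-normalised Spectronaut label-free quantities, using proteins with ≥2 unique peptides.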

[2] = biological target: USP24 (UniProt Q9UPU5)
Summary of the method: as §1

[3] = biological target: T2, USP25 (UniProt Q9UHP3)
T2 sequence (whole entry): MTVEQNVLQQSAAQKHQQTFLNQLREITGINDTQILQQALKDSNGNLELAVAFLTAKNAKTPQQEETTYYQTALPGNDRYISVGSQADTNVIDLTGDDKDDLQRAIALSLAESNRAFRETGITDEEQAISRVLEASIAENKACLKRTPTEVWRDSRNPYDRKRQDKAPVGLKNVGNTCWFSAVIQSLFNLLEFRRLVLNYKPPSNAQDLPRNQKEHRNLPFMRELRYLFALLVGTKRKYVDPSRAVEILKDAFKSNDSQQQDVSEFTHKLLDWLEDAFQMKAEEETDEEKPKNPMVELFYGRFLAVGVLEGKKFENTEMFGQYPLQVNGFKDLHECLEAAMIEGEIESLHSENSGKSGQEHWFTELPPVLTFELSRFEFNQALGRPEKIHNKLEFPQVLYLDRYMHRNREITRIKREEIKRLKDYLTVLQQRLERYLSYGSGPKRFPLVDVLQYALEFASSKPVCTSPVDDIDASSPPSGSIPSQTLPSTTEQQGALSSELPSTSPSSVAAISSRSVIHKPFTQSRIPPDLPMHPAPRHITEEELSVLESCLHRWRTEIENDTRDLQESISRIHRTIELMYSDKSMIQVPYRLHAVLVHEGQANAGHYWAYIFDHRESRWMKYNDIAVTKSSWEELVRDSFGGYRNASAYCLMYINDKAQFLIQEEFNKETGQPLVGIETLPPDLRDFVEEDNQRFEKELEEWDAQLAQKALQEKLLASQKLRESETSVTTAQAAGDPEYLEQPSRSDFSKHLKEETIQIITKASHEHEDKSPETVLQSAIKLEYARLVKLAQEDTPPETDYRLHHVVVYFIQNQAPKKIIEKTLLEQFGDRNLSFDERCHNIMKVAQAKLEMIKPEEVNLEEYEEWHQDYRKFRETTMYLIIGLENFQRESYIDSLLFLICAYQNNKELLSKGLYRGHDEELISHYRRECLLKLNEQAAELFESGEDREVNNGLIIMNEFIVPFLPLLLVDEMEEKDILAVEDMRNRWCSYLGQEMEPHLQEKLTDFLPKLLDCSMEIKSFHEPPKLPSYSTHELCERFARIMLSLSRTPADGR
Summary of the method: as §1

[4] = biological target: T3, USP28 (UniProt Q96RU2)
T3 sequence (whole entry): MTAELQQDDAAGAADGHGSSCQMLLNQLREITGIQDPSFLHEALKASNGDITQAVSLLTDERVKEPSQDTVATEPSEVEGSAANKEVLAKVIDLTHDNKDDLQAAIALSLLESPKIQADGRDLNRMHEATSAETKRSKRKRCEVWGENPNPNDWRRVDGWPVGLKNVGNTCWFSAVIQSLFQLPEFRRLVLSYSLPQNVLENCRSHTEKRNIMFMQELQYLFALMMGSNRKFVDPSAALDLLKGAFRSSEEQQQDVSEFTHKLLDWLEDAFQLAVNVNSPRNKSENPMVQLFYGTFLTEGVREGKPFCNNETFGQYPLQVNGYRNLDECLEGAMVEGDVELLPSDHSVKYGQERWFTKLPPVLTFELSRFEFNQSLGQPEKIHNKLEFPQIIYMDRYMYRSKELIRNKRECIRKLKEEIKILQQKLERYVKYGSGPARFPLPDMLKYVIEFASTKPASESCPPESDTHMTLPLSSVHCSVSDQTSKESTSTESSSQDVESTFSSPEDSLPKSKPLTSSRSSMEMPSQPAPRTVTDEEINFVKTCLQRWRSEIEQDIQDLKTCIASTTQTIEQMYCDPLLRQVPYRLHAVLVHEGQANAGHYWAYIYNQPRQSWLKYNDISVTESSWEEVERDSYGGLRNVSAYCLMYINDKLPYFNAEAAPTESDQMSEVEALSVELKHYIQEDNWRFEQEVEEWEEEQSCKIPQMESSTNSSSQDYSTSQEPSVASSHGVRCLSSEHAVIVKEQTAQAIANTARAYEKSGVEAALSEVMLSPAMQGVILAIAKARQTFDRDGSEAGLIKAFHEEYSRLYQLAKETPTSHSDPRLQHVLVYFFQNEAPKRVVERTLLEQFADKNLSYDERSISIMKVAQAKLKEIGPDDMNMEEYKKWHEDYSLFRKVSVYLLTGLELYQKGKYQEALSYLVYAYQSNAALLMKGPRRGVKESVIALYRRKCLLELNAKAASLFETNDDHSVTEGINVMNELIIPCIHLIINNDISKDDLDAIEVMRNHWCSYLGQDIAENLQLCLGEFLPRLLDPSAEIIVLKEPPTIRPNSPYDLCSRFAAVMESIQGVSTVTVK
Summary of the method: as §1

Measured: log2 ratio of Biotin-Ahx-Ub-VS probe labelling

Sequence of USP24 (Q9UPU5 whole entry): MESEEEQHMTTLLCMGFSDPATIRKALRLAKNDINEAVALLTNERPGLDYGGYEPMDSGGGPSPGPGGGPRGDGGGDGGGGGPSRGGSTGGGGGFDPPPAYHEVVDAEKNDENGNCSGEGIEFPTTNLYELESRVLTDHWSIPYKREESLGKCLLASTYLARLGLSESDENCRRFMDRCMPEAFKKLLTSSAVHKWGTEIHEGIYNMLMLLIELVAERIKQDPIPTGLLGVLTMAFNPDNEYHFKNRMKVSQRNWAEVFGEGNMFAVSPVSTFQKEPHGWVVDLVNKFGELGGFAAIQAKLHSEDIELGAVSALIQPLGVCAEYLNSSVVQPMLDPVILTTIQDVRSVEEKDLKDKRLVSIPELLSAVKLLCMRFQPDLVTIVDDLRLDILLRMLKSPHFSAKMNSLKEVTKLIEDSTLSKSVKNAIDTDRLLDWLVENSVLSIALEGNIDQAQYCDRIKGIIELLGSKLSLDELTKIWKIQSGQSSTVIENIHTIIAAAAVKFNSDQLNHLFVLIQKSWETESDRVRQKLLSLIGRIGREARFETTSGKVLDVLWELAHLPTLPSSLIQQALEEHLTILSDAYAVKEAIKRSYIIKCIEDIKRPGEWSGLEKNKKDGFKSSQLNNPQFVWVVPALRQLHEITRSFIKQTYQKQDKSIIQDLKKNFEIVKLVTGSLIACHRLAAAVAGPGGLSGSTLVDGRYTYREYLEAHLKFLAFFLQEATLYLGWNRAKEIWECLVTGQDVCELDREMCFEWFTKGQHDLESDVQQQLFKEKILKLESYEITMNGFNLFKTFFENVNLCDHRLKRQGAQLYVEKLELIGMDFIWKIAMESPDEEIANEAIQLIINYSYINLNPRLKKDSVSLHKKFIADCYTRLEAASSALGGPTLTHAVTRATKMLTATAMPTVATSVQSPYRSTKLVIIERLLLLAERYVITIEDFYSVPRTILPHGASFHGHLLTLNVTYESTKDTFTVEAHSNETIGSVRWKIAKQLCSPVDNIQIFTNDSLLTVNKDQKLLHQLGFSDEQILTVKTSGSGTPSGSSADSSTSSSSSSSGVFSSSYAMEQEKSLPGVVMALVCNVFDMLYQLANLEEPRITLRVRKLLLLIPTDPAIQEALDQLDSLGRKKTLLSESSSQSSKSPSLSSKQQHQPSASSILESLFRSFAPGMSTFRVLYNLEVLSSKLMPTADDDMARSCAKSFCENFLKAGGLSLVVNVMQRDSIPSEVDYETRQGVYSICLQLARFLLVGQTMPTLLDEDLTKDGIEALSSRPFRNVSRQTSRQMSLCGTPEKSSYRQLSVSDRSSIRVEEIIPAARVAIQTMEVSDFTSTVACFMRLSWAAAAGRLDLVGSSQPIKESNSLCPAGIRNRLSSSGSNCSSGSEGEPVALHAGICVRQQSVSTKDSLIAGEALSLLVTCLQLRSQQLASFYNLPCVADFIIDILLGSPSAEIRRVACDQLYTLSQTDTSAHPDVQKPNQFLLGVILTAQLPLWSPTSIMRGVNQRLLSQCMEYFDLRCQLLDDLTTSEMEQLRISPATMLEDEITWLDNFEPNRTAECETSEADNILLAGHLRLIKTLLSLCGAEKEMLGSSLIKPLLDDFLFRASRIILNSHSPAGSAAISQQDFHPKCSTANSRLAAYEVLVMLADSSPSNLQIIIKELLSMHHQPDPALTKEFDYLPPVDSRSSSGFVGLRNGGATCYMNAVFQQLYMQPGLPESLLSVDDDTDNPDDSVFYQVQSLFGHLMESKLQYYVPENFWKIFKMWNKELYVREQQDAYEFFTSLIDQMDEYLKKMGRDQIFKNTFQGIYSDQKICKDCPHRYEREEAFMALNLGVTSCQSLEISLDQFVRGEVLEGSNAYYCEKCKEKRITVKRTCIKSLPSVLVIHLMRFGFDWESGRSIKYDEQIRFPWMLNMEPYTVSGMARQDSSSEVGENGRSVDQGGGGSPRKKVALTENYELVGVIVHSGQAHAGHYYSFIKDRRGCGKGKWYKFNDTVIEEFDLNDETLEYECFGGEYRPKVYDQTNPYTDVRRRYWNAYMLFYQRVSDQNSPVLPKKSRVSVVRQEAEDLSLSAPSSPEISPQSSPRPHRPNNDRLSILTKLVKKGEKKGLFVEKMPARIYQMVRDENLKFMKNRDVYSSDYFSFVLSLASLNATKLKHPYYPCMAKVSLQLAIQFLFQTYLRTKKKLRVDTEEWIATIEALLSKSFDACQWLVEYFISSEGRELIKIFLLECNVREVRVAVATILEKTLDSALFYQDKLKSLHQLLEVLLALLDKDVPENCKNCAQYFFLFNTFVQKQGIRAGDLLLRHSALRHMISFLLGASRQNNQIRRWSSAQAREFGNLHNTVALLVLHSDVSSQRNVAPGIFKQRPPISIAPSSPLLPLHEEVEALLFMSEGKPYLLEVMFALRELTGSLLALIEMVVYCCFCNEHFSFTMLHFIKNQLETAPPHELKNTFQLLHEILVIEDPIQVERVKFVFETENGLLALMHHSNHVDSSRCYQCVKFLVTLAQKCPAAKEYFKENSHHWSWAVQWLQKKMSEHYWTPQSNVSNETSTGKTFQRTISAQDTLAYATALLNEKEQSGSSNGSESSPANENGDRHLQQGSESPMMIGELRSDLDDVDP

Cl.O=C(CCl)NC1(c2ncccn2)CCC1
inactive: [1] 0.0868 | [2] 0.06 | [3] -0.18 | [4] -0.0581
